The supplement of paper PMC12645437, “Orthogonal IMiD-Degron Pairs Induce Selective Protein Degradation in Cells” (ACS Chemical Biology, 2025)
In all, about 8,300 sequences were measured (“log2 fold change of degron read counts, EGFP-low vs EGFP+ sorted cells (limma voom), compound-induced degradation”: median about -1.1, highest 2% from about 3.2 on). Many of the other results were omitted from the sample, so the highest values are more common in it than they were.

Biological target: T1, CRBN, Q96SW2
T1 chain: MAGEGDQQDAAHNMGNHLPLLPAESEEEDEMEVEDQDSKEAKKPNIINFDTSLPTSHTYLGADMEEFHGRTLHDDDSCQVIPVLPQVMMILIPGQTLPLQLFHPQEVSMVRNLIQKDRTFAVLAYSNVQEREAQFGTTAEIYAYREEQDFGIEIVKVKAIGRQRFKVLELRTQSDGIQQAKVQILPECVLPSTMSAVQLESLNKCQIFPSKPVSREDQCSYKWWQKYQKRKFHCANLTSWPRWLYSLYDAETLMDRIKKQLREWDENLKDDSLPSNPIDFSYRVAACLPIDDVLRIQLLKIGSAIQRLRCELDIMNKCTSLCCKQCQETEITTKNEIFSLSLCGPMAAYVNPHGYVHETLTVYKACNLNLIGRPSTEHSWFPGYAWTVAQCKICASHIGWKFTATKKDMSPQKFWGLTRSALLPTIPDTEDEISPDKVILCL
Assay: log2 fold change of degron read counts, EGFP-low vs EGFP+ sorted cells (limma voom), compound-induced degradation; higher = more compound-induced degradation of the degron-EGFP fusion; degrons are variants of IKZF1/3 zinc finger 2; compound dose not given here
Conditions: Jurkat, 18 h

[1] = compound: compound 19 (5-tert-butyl-thalidomide)
[2] = compound: compound 22 (5-morpholino-thalidomide)
[3] = compound: compound 33 (diphenyl IMiD analogue)
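Further: pooled lentiviral library of zinc finger degron-EGFP fusions in mCherry-positive Jurkat cells, FACS-sorted after compound exposure, with degron abundance counted by next-generation sequencing.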

B1: 46F_47R_49S_50V_52G_53H_54R_55F_67L_, Q9UKT9 (peptide)
chain: FRCSVCGHRFTQKGNLLRHIKL
log2 fold change of degron read counts [1]: -2.02 | log2 fold change of degron read counts [2]: -2.85 | log2 fold change of degron read counts [3]: -2.44 | log2 fold change of degron read counts (compound: thalidomide): -2.23

B2: 46F_47Y_49N_50Q_52G_53H_54G_55F_67L_, Q9UKT9 (peptide)
chain: FYCNQCGHGFTQKGNLLRHIKL
log2 fold change of degron read counts [1]: -2.38 | log2 fold change of degron read counts [2]: -2.88 | log2 fold change of degron read counts [3]: -2.5 | log2 fold change of degron read counts (compound: thalidomide): -2.33

B3: 46F_47N_49D_50V_52G_53A_54I_55F_67L_, Q9UKT9 (peptide)
chain: FNCDVCGAIFTQKGNLLRHIKL
log2 fold change of degron read counts [1]: -1.74 | log2 fold change of degron read counts [2]: -3.02 | log2 fold change of degron read counts [3]: -1.86 | log2 fold change of degron read counts (compound: thalidomide): -2.46

B4: 46F_47W_49E_50Q_52G_53A_54K_55F_67L_, Q9UKT9 (peptide)
chain: FWCEQCGAKFTQKGNLLRHIKL
log2 fold change of degron read counts [1]: 2.4 | log2 fold change of degron read counts [2]: 1.97 | log2 fold change of degron read counts [3]: -0.464 | log2 fold change of degron read counts (compound: thalidomide): -0.551

B5: 46L_47M_49N_50Q_52G_53F_54M_55C_67L_, Q9UKT9 (peptide)
chain: LMCNQCGFMCTQKGNLLRHIKL
log2 fold change of degron read counts [1]: -1.58 | log2 fold change of degron read counts [2]: -1.89 | log2 fold change of degron read counts [3]: -0.98 | log2 fold change of degron read counts (compound: thalidomide): -1.42

B6: 46F_47S_49D_50V_52G_53A_54T_55F_67L_, Q9UKT9 (peptide)
chain: FSCDVCGATFTQKGNLLRHIKL
log2 fold change of degron read counts [1]: 0.618 | log2 fold change of degron read counts [2]: 0.269 | log2 fold change of degron read counts [3]: 0.317 | log2 fold change of degron read counts (compound: thalidomide): -0.694

B7: 46F_47D_49E_50I_52G_53H_54G_55F_67L_, Q9UKT9 (peptide)
chain: FDCEICGHGFTQKGNLLRHIKL
log2 fold change of degron read counts [1]: -3.03 | log2 fold change of degron read counts [2]: -3.17 | log2 fold change of degron read counts [3]: -3 | log2 fold change of degron read counts (compound: thalidomide): -2.57

B8: 46F_47S_49E_50I_52G_53H_54V_55F_67L_, Q9UKT9 (peptide)
chain: FSCEICGHVFTQKGNLLRHIKL
log2 fold change of degron read counts [1]: -2.99 | log2 fold change of degron read counts [2]: -2.93 | log2 fold change of degron read counts [3]: -2.63 | log2 fold change of degron read counts (compound: thalidomide): -2.67
